Screening results (PubChem)
HT1080 IDH1KD tx = toxicity to HT-1080 IDH1 knockdown cells (counter line); 360,000 tested, 2% active; AID 686971; Potency, µM (top dose mostly 46.1 µM), usual class: cytotoxic; HT-1080 IDH1 knockdown viability, ATP luminescence, 48 h
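Cytotoxicity counter-line: IDH1KD HT-1080, 48 h, CellTiter-Glo. Curves classed by r2, magnitude and activity.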
DT40 TDP1 CPT = growth inhibition of DT40 Tdp1-/-;hTDP1 cells with camptothecin (screen for TDP1 inhibitors) | chicken DT40 Tdp1-/-;hTDP1 cells + 20 nM CPT, ATP luminescence, 48 h | Potency, µM (top dose mostly 46.2 µM), actives largely listed as inhibitors | 420,000 tested, 12% active; also: nearly all actives have a fitted effect of over 55% in size
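Chicken DT40 Tdp1-/- cells stably complemented with human TDP1 were seeded at 400 cells/well in medium containing 20 nM camptothecin, exposed to pin-transferred compounds, and grown at 37 °C for at least 48 hr. Viability was read as ATP luminescence.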
ELG1 DNA repair = ELG1-dependent DNA repair inhibition | Potency, µM (top dose mostly 46.1 µM), actives largely listed as inhibitors | HEK293T ELG1-luciferase reporter, luminescence, 16 h; DNA damage induced by 5-fluorouridine | AID 504467 | 330,000 tested, 2.3% active; also: nearly all actives have a fitted effect of over 55% in size
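Reporter activity after DNA damage by 5-fluorouridine is monitored. Compound-treated cells incubate 16 hr at 37 °C, then ONE-Glo is added for 30 min before luminescence reading.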
TDP1 cell noCPT = qHTS for Inhibitors of human tyrosyl-DNA phosphodiesterase 1 (TDP1): qHTS in cells in absence of CPT | DT40 Tdp1-/- hTDP1 cells, no CPT, ATP luminescence, 48 h | Potency, µM (top dose mostly 46.2 µM), most hits filed as inhibitors | 420,000 tested, 15% active | AID 686978, 2013; also: nearly all actives have a fitted effect of over 55% in size
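No-CPT arm: Tdp1-/-;hTDP1 DT40 cells (400/well) plus compounds, incubated ≥48 hr at 37 °C. Readout CellTiter-Glo luminescence.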
IL1B secr inh = inhibitors of inflammasome signaling (IL-1 beta secretion). THP-1 LPS/ATP IL-1B secretion, AlphaLISA, 16 h; stronger effect = lower value. activity change, % at 57.5 µM. 360,000 tested, 4.7% active; in the data active = activity change below about -50%; inconclusive = mostly about -30% to -49%
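THP-1 cells pretreated 1 hr with compounds (up to 57.5 uM final), then stimulated with LPS (250 ng/mL final) plus ATP (1.25 mM final); secreted IL-1B measured by AlphaLISA after 16 hr, decreased signal indicating inhibition.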
HT1080-NT tox = kills 2HG-producing HT-1080-NT fibrosarcoma cells. 360,000 tested, 1.6% active. HT-1080-NT fibrosarcoma viability, CellTiter-Glo ATP luminescence, 48 h. AID 686970. Potency, µM (doses to about 46.1 µM), hits mostly cytotoxic;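 also: NT is the 2HG producing partner of a matched IDH1 knockdown line; nearly all actives have a fitted effect of over 55% in size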
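Luminescent CellTiter-Glo readout after 48 hours of compound exposure at 37 degrees C defined viability of HT-1080-NT cells. Activity was normalized to DMSO wells and cell-free media wells; concentration-response curves were fitted and assigned curve classes.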
A number is an active result; n = inactive; u = inconclusive; x = not tested or not shown; [ ] = another dose, or the depositor's remark. Hits are enriched below; roughly 19% of the tested compounds scored in any of these assays. Unless noted, calls follow the shape of the dose curve; as a rule, active = well fitted curve in the direction sought with a large enough effect; inconclusive = small, poorly fitted or top-dose-only effect, or another doubt; inactive = no such curve, though single readings can be large; an effect the other way counts as inactive or inconclusive.

SMILES	HT1080 IDH1KD tx	DT40 TDP1 CPT	ELG1 DNA repair	TDP1 cell noCPT	IL1B secr inh	HT1080-NT tox
COc1cc(C(C(=O)NC2CCCCC2)N(Cc2cccs2)C(=O)Cc2c[nH]c3ccccc23)cc(OC)c1OC (stereo unspecified)	n	23.1µM	14.6µM	20.6µM	n	n
O=C(NCc1cccnc1)/C(=C\c1ccc(-c2ccc(Br)cc2)o1)S(=O)(=O)c1ccccc1	5.8µM	2.9µM	21µM	3.3µM	-105	9.2µM
CCOC(=O)c1cnc2ccc(OC)cc2c1Nc1ccc2c(c1)OCCO2	u	u	u	18µM	n	u
N#CC1(NC(=O)COC(=O)C2CCN(S(=O)(=O)c3ccc4c(c3)OCCO4)CC2)CCCCC1	n	n	x	n	n	n
CCCC[C@@H]1C=C(C(=O)O)[C@H](c2ccc(Br)cc2)N1S(=O)(=O)c1ccc(C)cc1	n	n	n	n	n	n
COc1cccc(N(CC(=O)N2CCC(C)CC2)S(=O)(=O)c2ccc(C)cc2)c1	x	21µM	x	15µM	x	x
CCN(CC)c1ncnc2scc(C3COc4ccccc4O3)c12 (stereo unspecified)	u	16µM	u	u	n	u
CCn1nc(C)cc1C(=O)NCC1CCC2(CCN(Cc3ccccc3F)CC2)O1 (stereo unspecified)	x	n[9.04 µM]	x	u	x	x
CCN(CC)S(=O)(=O)c1ccc(N2CCCCC2)c(NC(=O)C2CCN(C(=O)c3ccc(F)cc3)CC2)c1	n	u	u	23µM	u	n
c1cnc2c(OCc3cn4cccnc4n3)cccc2c1	n	n	u	29µM	n	n
O=C(Nc1cccc2ccccc12)c1ccc2sc([C@@H]3O[C@H](CO)[C@H](O)[C@H](O)[C@H]3O)nc2c1	n	n	x	n	n	n
O=S(=O)(c1ccccc1F)N1CCC(Oc2ccc(-n3cnnn3)cc2)CC1	u	u	n	23µM	n	u
COc1ccc(-c2oc3ncn4nc(-c5cccc(C)c5)nc4c3c2-c2ccc(OC)cc2)cc1	x	n	x	n	x	x
Cc1ccc2c(c1)COc1c3ccc(C(=O)N4CCCCC4)cc3nn1-2	n	21µM	u	26µM	n	n
COc1ccc(N(C(=O)c2ccncc2)S(=O)(=O)c2ccccc2)cc1	n	n	n	n	n	n
CCN(CC)C(=O)N1c2ccccc2C=Cc2ccccc21	u	9.2µM	n	10.3µM	n	n
COCCN1C(=O)c2[nH]nc(-c3ccccc3O)c2C1c1ccc(Cl)c(Cl)c1 (stereo unspecified)	x	18µM	x	9.2µM	x	x
COCOCCn1cc(CN2CCS(=O)(=O)N(Cc3ccc(-c4ccc(OC)cc4)cc3)C(C(C)C)C2=O)nn1 (stereo unspecified)	n	15µM	x	16µM	n	n
O=C(Nc1ccc(N2CCOCC2)c(S(=O)(=O)Nc2ccccc2Cl)c1)c1ccc(=O)[nH]n1	n	u	x	16.4µM	n	n
CN(C)N1C(N)=C(C#N)C(c2ccsc2)C2=C1CC(C)(C)CC2=O (stereo unspecified)	n	n	n	n	n	n
CCOCCCNC(=O)/C(C#N)=C/c1ccc(C)o1	n	n	n	n	n	n
COCCNC(=O)C(=O)NCC(c1cccnc1)N1CCN(c2ccccc2F)CC1 (stereo unspecified)	x	n	x	n	x	x
CC1CCN(c2ccccc2NC(=O)c2ccc([N+](=O)[O-])o2)CC1	n	u	n	u	n	n
Cc1ccccc1NC1=NC2(CCCC2)N=C(N)N1	n	n	n	n	n	n
COc1cc(/C=N/NC(=S)NC2CC3CC2C2C=CCC32)ccc1O (stereo unspecified)	u	u	n	15µM	n	18µM
CC(=O)c1ccc2oc3ccccc3c(=O)c2c1	n	n	u	n	u	n
COc1ccccc1-c1cnc(C(O)c2cccc(C)c2C)[nH]1 (stereo unspecified)	n	15µM	x	16µM	n	n
CCCCCCCCCc1nc2sc3c(c2c(=O)n1NC(=O)c1ccc([N+](=O)[O-])cc1)CC(C)(C)OC3	u	u	n	u	n	u
Cc1ccc(Cn2cc(S(=O)(=O)c3cccc(Cl)c3)c(=O)c3cc(F)c(N4CCOCC4)cc32)cc1	x	n	x	n	x	x
CCOC(=O)C(NC(=O)c1ccccc1)=C(C)C	n[9.24 µM]	n	n	n	n	n
